GPR7 antagonist: human neuropeptides B/W receptor 1 antagonism; P48145; GPR7-expressing cells, fluorescence antagonist assay; inhibition, % at 4.4 µM; actives 1.1% (n = 290,000); AID 1861; in the data active = inhibition above about 16%, passing the limit was not always enough;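 note: cells stimulated with the agonist NPW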
Target sequence (P48145 whole entry, looked up): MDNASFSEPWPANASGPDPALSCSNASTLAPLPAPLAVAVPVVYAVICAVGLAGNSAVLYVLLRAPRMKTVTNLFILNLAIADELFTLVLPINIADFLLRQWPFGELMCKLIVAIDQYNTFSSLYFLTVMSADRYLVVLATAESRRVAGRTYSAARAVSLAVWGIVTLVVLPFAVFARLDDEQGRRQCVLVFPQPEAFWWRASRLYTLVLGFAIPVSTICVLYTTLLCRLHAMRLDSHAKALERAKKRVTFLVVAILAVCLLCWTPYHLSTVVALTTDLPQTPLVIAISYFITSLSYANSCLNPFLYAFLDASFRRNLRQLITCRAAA
IEC-6 cytotox: counter-screen for KLF5 inhibitors: cytotoxicity in IEC-6 cells | actives 0.78% (n = 290,000) | inhibition, % at 5 µM | IEC-6 cytotoxicity, luminescence viability
Ba/F3 V617F tox: reduce viability of Ba/F3 cells dependent on JAK2V617F. AID 1446. Ba/F3 EpoR-JAK2V617F viability, ATP luminescence. inhibition, % at 5.6 µM. actives 1.1% (n = 220,000);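 active = inhibition above the campaign mean plus 3 SD over all tested compounds, cut at about 24% in these data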;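 note: cytokine-independent growth of Ba/F3 cells driven by EpoR plus mutant JAK2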
DNA FID counter: counter-screen for HCV NS3 helicase inhibitors: DNA intercalator displacement | inhibition, % at 7.9 µM | DNA fluorescent intercalator displacement, fluorescence | actives 0.17% (n = 290,000) | AID 1845; in the data active = inhibition above about 37%;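 note: higher means more ethidium bromide displaced from hairpin DNA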
BaF3 parental: counter-screen for JAK2V617F inhibitors: parental Ba/F3 viability inhibitors; CellTiter-Glo ATP luminescence; actives 1.1% (n = 220,000); inhibition, % at 5.6 µM;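 active = inhibition above a per-campaign cutoff, the mean inhibition of all tested compounds plus 3 SD, cut at about 27% in these data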
KLF5 inh: inhibitors of KLF5 expression. inhibition, % at 5 µM. AID 1700. actives 0.23% (n = 290,000). DLD-1 KLF5 promoter-luciferase reporter, luminescence;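 active = inhibition above a per-plate limit of that plate's mean compound inhibition plus 3 SD, cut at about 60% in these data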;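 note: higher means less KLF5 promoter-driven luciferase light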
GPR7 antag cf: confirmation of human GPR7 antagonists. shares compounds with GPR7 antagonist. GPR7-expressing cells, calcium fluorescence antagonist mode. inhibition, % at 4.4 µM. actives 52% (n = 2,400). AID 1952; in the data active = inhibition above about 24%;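 note: stimulated with the GPR7 agonist NPW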
MCHR1 antagonist: counter-screen for GPR7 antagonists: antagonists of human MCHR1; shares compounds with GPR7 antagonist; MCHR1-expressing cells, fluorescence antagonist assay; inhibition, % at 4.4 µM; actives 62% (n = 2,400); AID 2148
Of the large screens only hits and unclear results are named; the others gave an inactive call (follow-up assays come after a bar, where shown). In the library only some 2.6% were active in any assay of this set; here they are far more common. Cut-off read from the data, not from the text of the source, unless noted: active = inhibition above about 22%; inactive = the rest.

CCOC(=O)Cn1c(=O)oc2cc(S(=O)(=O)Nc3ccc(F)cc3)ccc21	GPR7 antagonist 25 | GPR7 antag cf 42 | MCHR1 antagonist 37
Cc1cc(NC(=O)CN2CCOCC2)n(-c2ccccc2)n1	none
Clc1ccc(CN=C(Nc2ccccc2)NC2CCCCC2)cc1	GPR7 antagonist 40.1 | GPR7 antag cf 56.5 | MCHR1 antagonist 44.5
Cc1nc2n(n1)C(O)c1cc([N+](=O)[O-])ccc1S2 (configuration not stated)	GPR7 antagonist 30.6 | GPR7 antag cf inactive | MCHR1 antagonist inactive
CCC1(C)CC2(CCCN(CCC(O)(c3ccccc3)c3ccccc3)C2)CCO1 (configuration not stated)	GPR7 antagonist 26 | GPR7 antag cf inactive | MCHR1 antagonist inactive
Cc1ccc(C(=O)NCCN2C3=NC[C@@H](Cc4ccccc4)N3C[C@H]2Cc2ccc(O)cc2)cc1Br	GPR7 antagonist 49 | GPR7 antag cf 53 | MCHR1 antagonist 48
COc1ccc(-c2noc(CSc3nc(N)cc(=O)[nH]3)n2)cc1	none
O=C(COc1ccc(Br)cc1CNCCc1ccccc1)NCc1ccccc1	GPR7 antagonist 30.9 | GPR7 antag cf 40.1 | MCHR1 antagonist 53.6
CC1CCCN(C(=O)c2ccc3c(c2)OCO3)C1 (configuration not stated)	none (no result: Ba/F3 V617F tox, BaF3 parental)
CCOc1ccc(NC(=O)CN2C(=O)C3CCCN3C2=O)cc1 (configuration not stated)	none
Cc1n[nH]c(C)c1N1C(=O)c2cccc3c(N4CCCCCC4)ccc(c23)C1=O	GPR7 antagonist 52 | GPR7 antag cf 41 | MCHR1 antagonist 56
O=C(NCc1cccc(Cl)c1)c1ccc(-c2csnn2)cc1	GPR7 antagonist 25 | GPR7 antag cf inactive | MCHR1 antagonist inactive
O=C(CSc1ccc(F)cc1)Nc1ccc2c(c1)C(=O)NC2=O	GPR7 antagonist 25 (no result: Ba/F3 V617F tox, BaF3 parental) | GPR7 antag cf 36 | MCHR1 antagonist 43
CCN(C(=O)CSc1cc(C)c2ccc(OC)cc2n1)C1CCS(=O)(=O)C1 (configuration not stated)	none
CC1CCCC(C)N1S(=O)(=O)c1ccc(NC(=O)CNC2CCCC2)cc1 (configuration not stated)	GPR7 antagonist 54 (no result: Ba/F3 V617F tox, BaF3 parental) | GPR7 antag cf inactive | MCHR1 antagonist inactive
CC(CCN1C(Nc2ccccc2)=NC[C@@H]1Cc1ccccc1)c1ccccc1 (some centres not stated)	GPR7 antagonist 38 (no result: Ba/F3 V617F tox, BaF3 parental) | GPR7 antag cf 51 | MCHR1 antagonist 25
O=C(NC(NC(=S)Nc1c(Cl)cccc1Cl)C(Cl)(Cl)Cl)OCc1ccccc1 (configuration not stated)	GPR7 antagonist 27 | GPR7 antag cf 26 | MCHR1 antagonist 44
CN(C)CCCN(C(=O)CCc1ccccc1)c1nc2ccc(Br)cc2s1	GPR7 antagonist 24 | GPR7 antag cf 68 | MCHR1 antagonist 73
CN(C)c1ccc(NC(=O)CN2CCN(S(=O)(=O)c3cc(Cl)ccc3Cl)CC2)cc1	none
O=C1C=C(Nc2cccc(O)c2)CC(c2ccco2)C1 (configuration not stated)	none
O=C(O)c1ccc(NC2=C(Cl)C(=O)c3ccccc3C2=O)cc1	GPR7 antagonist 50 | GPR7 antag cf inactive | MCHR1 antagonist 35
CCOC(=O)c1c(N)sc(C(=O)N2CCCCC2)c1C	none
COc1ccc(-n2c(SCC(=O)Nc3ccccc3OC)nc(O)cc2=O)cc1	none
O=C1C2C3C=CC(C3)C2C(=O)N1c1ccncc1 (configuration not stated)	none
CCOc1ccc(-c2cc(NC(=O)c3c(F)cccc3F)c(C(=O)O)s2)cc1	GPR7 antagonist 51.4 (no result: Ba/F3 V617F tox, BaF3 parental) | GPR7 antag cf 26.4 | MCHR1 antagonist 28.2
C/C(CC(=O)NCc1ccccc1)=N\NC(=O)c1cnccn1	none
COc1ccccc1CN1CCCC(C(=O)N(C)Cc2ccccc2)C1 (configuration not stated)	none
O=C(Nc1ccc(Cl)cn1)c1ccccc1[N+](=O)[O-]	none
COC(=O)c1c(C)cc(OC(C)=O)c(C)c1OC(C)=O	none
Cc1[nH]c2ccccc2c1CCN(Cc1cccnc1)C(=S)Nc1ccc(F)cc1	none
O=C(Nc1ccc(S(=O)(=O)Nc2ccc(F)cc2)cc1)c1ccc(CN2CCOCC2)cc1	GPR7 antagonist 30 | GPR7 antag cf 66 | MCHR1 antagonist 77
COC(=O)c1cn(NC(=O)Cc2ccc(Cl)cc2)c(=O)c2ccccc12	none

Assay outcomes deposited in PubChem by The Scripps Research Institute Molecular Screening Center.
